Screening results as filed in PubChem.
DUSP3 inh = blocks human VHR1 dual specificity phosphatase. P51452. recombinant VHR phosphatase, pNPP absorbance. inhibition, % at 13.3 µM. 290,000 compounds, 0.52% hits. AID 1654; in the data active = inhibition above about 50%
Target sequence (P51452 whole entry, looked up): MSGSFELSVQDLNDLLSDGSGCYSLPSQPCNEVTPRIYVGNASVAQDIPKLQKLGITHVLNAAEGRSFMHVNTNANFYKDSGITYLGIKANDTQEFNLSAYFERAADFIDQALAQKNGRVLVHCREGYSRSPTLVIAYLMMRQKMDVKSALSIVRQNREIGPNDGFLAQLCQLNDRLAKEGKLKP
PfHsp40 yeast = rescue of PfHsp40-mediated yeast toxicity; AID 504582; S. cerevisiae expressing PfHsp40, growth rescue, ATP luminescence; 340,000 compounds, 0.68% hits; growth rescue, % at 12.5 µM; in the data active = growth rescue above about 28%, passing the limit was not always enough;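 also: yeast W303a lacking pdr1 and pdr3 grown in galactose medium; growth measured after three days at 30 °C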
PrPC surface inh = inhibitors of human cell surface prion protein PrPC | P04156 | TR-FRET read-out | inhibition, % at 13.8 µM | 370,000 compounds, 0.43% hits | AID 720596; in the data active = inhibition above about 24%; also: 0% = median of the test wells and 100% = reference compound wells
MazF activator = activators of E. coli MazEF toxin-antitoxin RNase; P0AE70; FAM/BHQ RNA-DNA oligo cleavage fluorescence, 5 h; activation, % at 20 µM; 350,000 compounds, 0.32% hits; AID 504720; in the data active = activation above about 50%
Target sequence (P0AE70 whole entry, looked up): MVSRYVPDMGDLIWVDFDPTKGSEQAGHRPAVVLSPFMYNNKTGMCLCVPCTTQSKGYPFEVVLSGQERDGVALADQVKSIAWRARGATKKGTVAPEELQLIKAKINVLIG
BJeLR lethal = BJeLR cell viability loss; inhibition, % (test concentration not listed); AID 1554; BJeLR (HRASV12) viability, CellTiter-Glo ATP luminescence, 48 h; 300,000 compounds, 0.17% hits; in the data active = inhibition above about 50%
PrP UTR inh = suppresses PrP 5' UTR mRNA reporter expression. cell-based PrP 5' UTR mRNA reporter, plate reader. AID 488862. inhibition, % (no concentration beside the values). 340,000 compounds, 0.35% hits; in the data active = inhibition above about 52%; also: 0 = median of the neutral control wells
Active calls of the source: *. A selection: hits, their analogues and other compounds. The true share with any hit is near 2.1%.

Screening O=C(Nc1cccs1)OC1CC2CC1[C@H]1CCCCN1C2 (stereo partly drawn) returned PrPC surface inh 0.
For Cc1ccc(/C=N/NC(=O)c2n[nH]c3c2CCCC3)cc1 the results were DUSP3 inh -2, PrPC surface inh 8, MazF activator 10 and BJeLR lethal 60*.
Screening CCSC(=S)c1c(C)[nH]n(-c2ccccc2)c1=O returned DUSP3 inh -1, PfHsp40 yeast 34*, PrPC surface inh -6, MazF activator 2, BJeLR lethal 8 and PrP UTR inh -30.
Screening COc1ccc2nc(C)cc(N/N=C/c3ccc(F)cc3)c2c1 returned DUSP3 inh 9, PfHsp40 yeast -1, PrPC surface inh -8, MazF activator 8, BJeLR lethal 93* and PrP UTR inh 15.
O=C(CNc1cccc([N+](=O)[O-])c1)NC(=O)NC1CCCCC1 was read as PfHsp40 yeast 0, PrPC surface inh -3, MazF activator 6 and PrP UTR inh -26.
CCCc1sc(N/N=C/c2ccccn2)nc1-c1ccc(F)cc1 was read as DUSP3 inh -5, PfHsp40 yeast 38*, MazF activator -20, BJeLR lethal 61* and PrP UTR inh 20.
Screening O=C(CSc1nnc(-c2ccccc2)n1Cc1ccccc1)NNC(=O)c1ccccc1O returned DUSP3 inh 6, PfHsp40 yeast 166*, PrPC surface inh 1, MazF activator -3, BJeLR lethal -3 and PrP UTR inh 2.
Screening Cc1ccc(-n2c(O)c(C=Nc3ccccc3N)c(=O)[nH]c2=O)cc1C returned DUSP3 inh 21, PfHsp40 yeast 40*, PrPC surface inh 4, MazF activator -24, BJeLR lethal -3 and PrP UTR inh -12.
OCCCNc1ncnc2c1ncn2[C@H]1CN(C2CCCC2)C[C@@H](CO)O1 was read as PrPC surface inh -7.
Screening COc1ccc(CCNC(=O)c2ccc3c(c2)SC2=NS(=O)(=O)CCN23)cc1 returned DUSP3 inh 38, PfHsp40 yeast 0, PrPC surface inh 1, MazF activator 9, BJeLR lethal 1 and PrP UTR inh -12.
`CCc1ccc(S(=O)(=O)N(C(=O)c2ccncc2)c2ccc(OC(=O)c3ccncc3)cc2)cc1` gave DUSP3 inh 5, PfHsp40 yeast 234*, PrPC surface inh 6, MazF activator 2, BJeLR lethal -19 and PrP UTR inh 4.
Cc1cccc(C)c1OCC(=O)NNC(=S)NC(=O)C1CC1 was read as DUSP3 inh 14, PfHsp40 yeast 83*, PrPC surface inh -6, MazF activator 2, BJeLR lethal 10 and PrP UTR inh -12.
Screening O=C(O)/C=C\C(=O)Nc1ccc(F)c(F)c1F returned DUSP3 inh 13, PfHsp40 yeast -1, PrPC surface inh 6, MazF activator 1, BJeLR lethal 5 and PrP UTR inh 1.
`Cc1c(C(=O)N/N=C/C(C)C)[nH]c2ccc([N+](=O)[O-])cc12` gave DUSP3 inh 56*, PfHsp40 yeast 1, PrPC surface inh -11, MazF activator 10, BJeLR lethal 5 and PrP UTR inh -17.
Cc1cnc(C2OCCO2)c2cccc(N)c12 was read as PrPC surface inh -23 and MazF activator 6.
Screening Cc1ccccc1Nc1ccc([N+](=O)[O-])cn1 returned DUSP3 inh 4, PfHsp40 yeast 2, PrPC surface inh -27, MazF activator -21, BJeLR lethal 0 and PrP UTR inh -17.
For COc1cc(CNC(=O)CCn2nc(C)c3c(C)n(-c4ccccc4)nc3c2=O)cc(OC)c1OC the results were DUSP3 inh 19, PfHsp40 yeast 0, PrPC surface inh 2, MazF activator 10, BJeLR lethal -4 and PrP UTR inh -17.
For Cc1ccc(NC(=O)CCCC2CCCCC2)c(O)c1 the results were DUSP3 inh 0, PfHsp40 yeast 0, PrPC surface inh -1, MazF activator -4, BJeLR lethal -4 and PrP UTR inh -40.
Fc1ccc(-n2nnc(-c3cccnc3)n2)cc1 was read as DUSP3 inh 18, PfHsp40 yeast -1, PrPC surface inh 5, MazF activator 10, BJeLR lethal -5 and PrP UTR inh -45.
